Rows were chosen to be rich in hits. Some 4.8% of all compounds tested hit in one or more screens of this group.
NF-kB neuron act – compounds increasing NF-kB expression in human neuronal cells | NF-kB reporter expression; active compounds read high | fold change at 12.5 µM | actives 1.6% (n = 190,000) | AID 1239; in the data active means fold change above about 3.3
Hsp70 activator – transcriptional activators of Hsp70. HeLa Hsp70 promoter luciferase reporter, luminescence; scaled: vehicle 0, proteasome-inhibitor control 100%. activation, % at 10 µM. actives 0.04% (n = 200,000). AID 1203;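 active means activation above the mean across all tested compounds plus 3 SD, cutoff set per campaign, cut at about 5.5% in these data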;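 further: 100% = MG132 at 30 µM as the positive control and 0% = DMSO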
APP 5'UTR act – activates APP 5'UTR luciferase reporter; AID 1276; actives 1% (n = 190,000); SH-SY5Y APP 5'UTR luciferase reporter, luminescence; zero percent = DMSO vehicle wells; activation, % at 2 µM;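 active means activation above a set limit, based on mean plus 3 SD of controls, cut at about 140% in these data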
Wee1 degr inh – human Wee1 degradation inhibition, primary screen. reporter increase, % at 5 µM. HeLa Luc-Wee1K328M stability, luciferase luminescence; 100% = proteasome inhibitor MG132 effect. P30291. actives 1.2% (n = 220,000);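 active means activation above the mean of all tested compounds plus 3 SD, set per screening run, cut at about 8.8% in these data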;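 further: cells exposed to compound for 20 h before luminescence read; 0% = DMSO alone and 100% = MG132 at 30 µM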
Target sequence (P30291 whole entry K328M): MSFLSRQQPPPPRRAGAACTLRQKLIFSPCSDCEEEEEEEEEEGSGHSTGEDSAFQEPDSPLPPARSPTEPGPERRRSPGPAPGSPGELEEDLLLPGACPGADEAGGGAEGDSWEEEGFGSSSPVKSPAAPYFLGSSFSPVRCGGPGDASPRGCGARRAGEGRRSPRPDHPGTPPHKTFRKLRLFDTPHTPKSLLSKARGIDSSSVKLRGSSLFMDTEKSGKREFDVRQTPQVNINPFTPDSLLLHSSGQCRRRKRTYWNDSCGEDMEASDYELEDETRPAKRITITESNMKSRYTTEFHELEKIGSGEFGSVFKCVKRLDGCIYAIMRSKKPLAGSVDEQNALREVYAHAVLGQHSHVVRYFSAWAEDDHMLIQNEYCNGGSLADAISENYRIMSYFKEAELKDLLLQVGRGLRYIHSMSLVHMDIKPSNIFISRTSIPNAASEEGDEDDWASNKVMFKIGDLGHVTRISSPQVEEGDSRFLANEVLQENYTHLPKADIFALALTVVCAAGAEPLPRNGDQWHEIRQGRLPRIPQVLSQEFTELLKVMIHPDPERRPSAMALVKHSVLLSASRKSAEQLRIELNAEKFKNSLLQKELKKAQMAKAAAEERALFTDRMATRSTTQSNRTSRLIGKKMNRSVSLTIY
STAT1 act – activators of IFN-gamma induced STAT1 signaling; AID 932; actives 2.6% (n = 200,000); activation (% of control), % at 5.5 µM; NIH 3T3 STAT1-luciferase reporter, luminescence; 100% = IFN-gamma alone, no compound;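 active means activation above the screen-wide mean activation plus 3 SD, cut at about 130% in these data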;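 further: raw ratio to IFN-gamma control signal so 100% means no change and 0% no light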
APP transl inh – APP translation inhibition; actives 0.82% (n = 190,000); inhibition, % at 2 µM; SH-SY5Y APP 5'UTR-luciferase reporter, luminescence;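 active means inhibition above a set limit, derived from the sample mean plus 3 SD, cut at about 45% in these data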
* marks the source's active call; other numbers are inactive results; nt = not tested or not shown.

SMILES	NF-kB neuron act	Hsp70 activator	APP 5'UTR act	Wee1 degr inh	STAT1 act	APP transl inh
O=C(N/N=C/c1ccc(OCc2ccccc2)cc1)c1ccncc1	1.49	0.1	34.2	0.2	102.8	-34.2
Cc1ccc(-c2cc(C(=O)NCCCN3CCOCC3)no2)cc1	0.74	-0.3	-11.7	0.1	89.0	11.7
CCCCOc1ccc2c(c1)C(=O)c1cc(O)ccc1-2	nt	-0.1	98.8	-1.3	148.8*	-98.8
O=C(NCCOc1ccccc1)c1cc2ccccc2o1	4.44*	-0.1	95.8	5.2	123.8	-95.8
Cc1ccc2nc(-c3ccc(N4C(=NC(=O)CCC(=O)O)SC5CS(=O)(=O)CC54)cc3)sc2c1 (configuration not stated)	1.04	-0.2	55.7	1.6	134.4*	-55.7
O=C1CCOc2cc(OCc3ccccc3)ccc21	6.3*	0.2	117.6	3.8	133.9*	-117.6
Cc1cc(C)cc(N(C(C)C(=O)N2CCOCC2)S(C)(=O)=O)c1 (configuration not stated)	1.16	-0.4	10.3	-2.5	112.3	-10.3
Nc1ccc2oc(C3CCCCC3)nc2c1	1.61	0.1	38.2	0.8	131.8*	-38.2
O=C(/C=C/c1ccco1)Oc1cc(Br)cc(/C=N/NC(=O)c2ccccc2O)c1	1.1	-0.3	-63.7	-1.5	105.2	63.7*
Cn1c(NCc2ccc(Cl)cc2)nc2ccccc21	0.79	0.6	69.6	0.9	136.1*	-69.6
Cc1ccc(NS(=O)(=O)c2ccc(C(=O)NCC3CCCO3)cc2)cc1 (configuration not stated)	0.9	-0.3	-9.5	10.7*	93.5	9.5
c1ccc(CSc2ccc(-c3ccco3)nn2)cc1	3.94*	0.0	110.2	6.6	144.7*	-110.2
COc1cc(C(=S)N2CCOCC2)cc(OC)c1OC(=O)Cc1ccc(F)cc1	1.08	0.1	16.5	-2.1	98.5	-16.5
CCN=c1scc(-c2ccco2)n1/N=C/c1ccc(OC)c(O)c1	3.99*	0.5	181.7*	1.3	90.3	-181.7
Cc1ccnc(NC(=O)Nc2cccc(F)c2)n1	nt	0.8	150.1*	3.3	144.9*	-150.1
CCn1c(SCC(=O)N/N=C/c2c[nH]c3ccccc23)nnc1-c1ccc(C(C)(C)C)cc1	0.58	-0.4	-5.4	-2.5	99.8	5.4
O=C(O)/C=C/C(=O)Nc1ccccc1C(=O)OCC(=O)c1ccc2c(c1)OCCO2	1.16	-0.1	36.8	-3.1	101.4	-36.8
CCOC(=O)/C=C/c1cnn(-c2ccccc2)c1	2.16	0.0	50.6	5.0	137.9*	-50.6
CCCCSc1nnc2c(n1)[nH]c1ccccc12	2.31	0.2	30.0	-0.1	139.6*	-30.0
CCCCC(=O)N/N=C/c1ccc(Sc2cccc3cccnc23)o1	4.38*	-0.2	0.6	0.8	92.5	-0.6
Cc1cc(C(=O)N/N=C2\CC(=O)c3ccccc32)c(C)n1-c1ccccc1	1.09	-0.3	108.1	4.4	137.4*	-108.1
CCOC(=O)/C(C#N)=N/Nc1c(C)n(C)n(-c2ccccc2)c1=O	0.99	-0.2	-8.8	0.8	97.1	8.8
CCC(=O)Nc1ccccc1C(=O)OCC(=O)c1ccccc1	2.17	0.2	75.8	2.2	137.5*	-75.8
Cc1ccn2c(C(=O)CSc3ccc(Cl)cc3)c(C)nc2c1	1.37	-0.2	-0.9	-0.7	97.5	0.9
O=c1[nH]cnc2ccsc12	1.21	0.1	-8.0	-1.6	105.9	8.0
SMILES	NF-kB neuron act	Hsp70 activator	APP 5'UTR act	Wee1 degr inh	STAT1 act	APP transl inh
COc1cc(/C=N/NC(=O)c2cc(C)oc2C)ccc1O	1.13	-0.2	-3.7	5.8	99.4	3.7
CCCc1nnc(NC(=O)CCC(=O)NCCc2ccc(OC)c(OC)c2)s1	1.01	-0.4	-73.3	1.2	101.0	73.3*
CC(C)C(C)NC(=O)COC(=O)c1cc(S(=O)(=O)N(C)C)ccc1N1CCCC1 (configuration not stated)	1.06	-0.1	-14.2	-2.8	97.6	14.2
Cc1cccc(C)c1NC(=O)CN(C)CC(=O)Nc1ccccc1Br	1.36	-0.3	3.8	-0.9	98.0	-3.8
CCOc1ccc(/C=N/n2c(SC)nnc2-c2ccccc2)cc1OCC	5.54*	-0.4	11.6	1.0	106.6	-11.6
COc1ccc(S(=O)(=O)N2Cc3ccccc3CC2C(=O)N2CCOCC2)cc1OC (configuration not stated)	1.29	-0.3	-1.3	1.4	98.2	1.3
CC(C)c1nc2c(c(=O)c3ccccc3n2C)c(=O)n1-c1ccc(F)cc1	1	-0.2	-10.6	-1.3	103.9	10.6
Cc1ccc(-c2cc(C(=O)Nc3cc(C)on3)c3ccccc3n2)cc1	1.16	-0.2	-1.6	2.0	90.6	1.6
O=C1Nc2ccccc2S/C1=C/Nc1cccc(Cl)c1	2.02	0.1	11.8	0.6	129.7*	-11.8
CCCCn1nnc(NC(=O)c2cc3ccccc3o2)n1	2.01	0.7	25.0	-0.7	134.6*	-25.0
Cc1ccc(CNc2ccc3c(c2)ncn3C)cc1	3.27	0.3	106.7	6.9	139.1*	-106.7
COc1ccc(COC(=O)NNC(=O)c2ccc(OC)cc2)cc1	1.04	-0.2	0.8	-3.0	104.8	-0.8
Cc1ccc(CNC(=O)COC(=O)c2ccc(S(=O)(=O)N(C)C)cc2)cc1	1.13	0.2	-2.4	0.4	94.2	2.4
C(=C\c1nnc(-c2cccs2)o1)/c1ccccc1	4.97*	0.0	116.6	4.0	143.2*	-116.7
N/C(=N\OC(=O)COc1ccc2ccccc2c1Br)c1ccccn1	nt	0.5	66.8	1.9	139.2*	-66.8
COC(=O)c1ccc(-c2nc(O)c(C)s2)cc1	1.08	0.4	-3.1	-0.8	100.9	3.1
CC(=O)Nc1cc(-c2ccc(Cl)cc2)[nH]n1	2.3	-0.1	11.2	0.2	144.3*	-11.2
CCc1ccc(-c2cc(C(=O)Nn3cnnc3)c3ccccc3n2)cc1	4.29*	-0.7	59.7	-3.8	41.5	-59.7
CCOC(=O)C(C)Oc1ccc2c(CC)cc(=O)oc2c1C (configuration not stated)	1.19	-0.3	2.9	-2.1	92.9	-2.9
O=C1C2CCCN2C(c2ccco2)N1c1ccc(F)cc1 (configuration not stated)	1.14	-0.3	2.6	10.0*	99.5	-2.6
O=C(COc1ccccc1)N1CCN=C1c1ccccc1	0.94	0.1	14.3	0.7	97.2	-14.3
CCOc1ccc(/C=C/C(=O)c2ccccc2)cc1OC	0.96	-0.2	144.5*	2.9	119.3	-144.5
CC(=O)c1ccc(NC(=O)COC(=O)CCN2C(=O)c3cccc([N+](=O)[O-])c3C2=O)cc1	1.29	-0.1	-5.6	-1.9	97.2	5.6
COc1ccc(-c2cc(C(=O)NCCN3CCOCC3)c3ccccc3n2)c(OC)c1	1.12	0.0	-12.9	1.3	100.2	12.9
O=c1cc(-c2ccccc2)nc2nc(-c3ccccc3)[nH]n12	1.84	-0.4	9.6	-2.4	155.5*	-9.6
N#CC1=C(N)OC2=C(CCc3ccccc32)C1c1ccccc1Cl (configuration not stated)	1.7	-0.4	-94.0	-1.1	101.7	94.0*

From PubChem
